From PubChem BioAssay (Tox21)
Results filed as inconclusive are left out. Calls of active or inactive are those of the source. Unless noted, calls follow the shape of the dose curve; as a rule, active = well fitted curve in the direction sought with a large enough effect in the repeat runs; inconclusive = weak or mixed curves; inactive = no such curve, though single readings can be large; an effect the other way counts as inactive or inconclusive.

Columns and labels:
[1] = qHTS assay to identify aromatase inhibitors - cell viability counter screen (AID 743084);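 also: cells stimulated with testosterone during compound exposure; nearly all actives have a fitted effect of over 55% in size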
[2] = biological target: Aryl hydrocarbon receptor (Homo sapiens) (UniProt P35869); experiment: qHTS assay to identify small molecule that activate the aryl hydrocarbon receptor (AhR) signaling pathway (AID 743085);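 also: HG2L7.5c1 human HepG2 liver cells with stably integrated DRE-driven firefly reporter; series mostly up to about 70 µM; nearly all actives have a fitted effect of over 15% in size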
Outline: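 24 h compound exposure, 37C, HepG2-derived HG2L7.5c1 cells with DRE-responsive luciferase. Readouts: fluorescence viability, then luminescence at room temperature after 30 min.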

[3] = qHTS assay to identify small molecule that activate the aryl hydrocarbon receptor (AhR) signaling pathway - cell viability counter screen (AID 743086);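 also: HepG2 liver cells carrying the AhR DRE luciferase reporter; series mostly up to about 70 µM; nearly all actives have a fitted effect of over 45% in size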
Outline: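 Cytotoxicity counter screen: CellTiter-Fluor signal (30 min, 37 C) in 4000 HepG2 cells/well carrying the DRE-luciferase reporter, following 24 h compound exposure at 37 C.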

[4] = biological target: Peroxisome proliferator-activated receptor gamma (Homo sapiens) (UniProt P37231); experiment: qHTS assay to identify small molecule agonists of the peroxisome proliferator-activated receptor gamma (PPARg) signaling pathway (AID 743094; active = well fitted activation curve with a large enough effect in the signal ratio in the repeat runs, not every such curve was filed as active; the % refers to the signal ratio)
Outline: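 Quantitative HTS agonist mode: stable HEK293H line with UAS-beta-lactamase reporter under PPARg control, 17 h compound exposure at 37C, fluorescence after 1 h FRET substrate loading at room temperature.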

[5] = biological target: Peroxisome proliferator-activated receptor gamma (Homo sapiens) (UniProt P37231); experiment: qHTS assay to identify small molecule antagonists of the peroxisome proliferator-activated receptor gamma (PPARg) signaling pathway (AID 743191; calls by dose curve; also: series mostly up to about 63 µM; nearly all actives have a fitted effect of over 30% in size)
Outline: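 Beta-lactamase reporter under UAS control in HEK293H PPARg-bla cells; compound treatment 17 h at 37C. Read-out: fluorescence intensity after 1 h room-temperature incubation with LiveBLAzer B/G FRET substrate.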

[6] = qHTS assay to identify small molecule antagonists of the peroxisome proliferator-activated receptor gamma (PPARg) signaling pathway - cell viability counter screen (AID 743194); also: nearly all actives have a fitted effect of over 55% in size
Outline: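 Viability was measured as CellTiter-Glo luminescence in GeneBLAzer PPARg UAS-bla HEK293H cells. These cells had been exposed 17 h at 37 C to compounds together with rosiglitazone at 50 nM final, with the beta-lactamase readout taken in the same wells.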

[7] = qHTS assay for small molecule agonists of the antioxidant response element (ARE) signaling pathway (AID 743202; active = well fitted activation curve with a large enough effect in the signal ratio in the repeat runs, not every such curve was filed as active; the % refers to the signal ratio)
Outline: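 Quantitative high-throughput format in HepG2 cells bearing an integrated ARE-beta-lactamase reporter. Compound exposure lasted 16 h at 37 C, and fluorescence was read 2 h after adding LiveBLAzer B/G substrate at room temperature.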

[8] = qHTS assay for small molecule agonists of the antioxidant response element (ARE) signaling pathway - cell viability counter screen (AID 743203; calls by dose curve; also: nearly all actives have a fitted effect of over 55% in size)
Outline: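 Seeded at 2,000 cells/well, ARE-bla HepG2 cells were incubated 5 hrs before compound addition. After 16 hrs of treatment at 37C with 5% CO2, CellTiter-Glo reagent was added and luminescence read 30 min later.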

[9] = qHTS assay for small molecule activators of the heat shock response signaling pathway (AID 743210; active = well fitted activation curve with a large enough effect in the signal ratio in the repeat runs, with a control signal flat, not every such curve was filed as active; the % refers to the signal ratio;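 also: HeLa cells with beta-lactamase reporter driven by heat shock elements; series mostly up to about 63 µM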)
Outline: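 HeLa HSE-bla cells, overnight plating; cpd in DMSO 5 h, 37 C; LiveBLAzer B/G FRET substrate 2.5 h RT; fluorescence intensity read.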

[10] = qHTS assay for small molecule activators of the heat shock response signaling pathway - cell viability counter screen (AID 743209); also: nearly all actives have a fitted effect of over 50% in size
Outline: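 First, HSE-bla HeLa cells were seeded at 1500 cells/well and kept overnight at 37 C. Next, compounds were pinned in and incubated 5 h. After the FRET substrate step, CellTiter-Glo was added and luminescence read 30 min later.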

Measured: Potency

Aryl hydrocarbon receptor (Homo sapiens), sequence (P35869 whole entry, looked up): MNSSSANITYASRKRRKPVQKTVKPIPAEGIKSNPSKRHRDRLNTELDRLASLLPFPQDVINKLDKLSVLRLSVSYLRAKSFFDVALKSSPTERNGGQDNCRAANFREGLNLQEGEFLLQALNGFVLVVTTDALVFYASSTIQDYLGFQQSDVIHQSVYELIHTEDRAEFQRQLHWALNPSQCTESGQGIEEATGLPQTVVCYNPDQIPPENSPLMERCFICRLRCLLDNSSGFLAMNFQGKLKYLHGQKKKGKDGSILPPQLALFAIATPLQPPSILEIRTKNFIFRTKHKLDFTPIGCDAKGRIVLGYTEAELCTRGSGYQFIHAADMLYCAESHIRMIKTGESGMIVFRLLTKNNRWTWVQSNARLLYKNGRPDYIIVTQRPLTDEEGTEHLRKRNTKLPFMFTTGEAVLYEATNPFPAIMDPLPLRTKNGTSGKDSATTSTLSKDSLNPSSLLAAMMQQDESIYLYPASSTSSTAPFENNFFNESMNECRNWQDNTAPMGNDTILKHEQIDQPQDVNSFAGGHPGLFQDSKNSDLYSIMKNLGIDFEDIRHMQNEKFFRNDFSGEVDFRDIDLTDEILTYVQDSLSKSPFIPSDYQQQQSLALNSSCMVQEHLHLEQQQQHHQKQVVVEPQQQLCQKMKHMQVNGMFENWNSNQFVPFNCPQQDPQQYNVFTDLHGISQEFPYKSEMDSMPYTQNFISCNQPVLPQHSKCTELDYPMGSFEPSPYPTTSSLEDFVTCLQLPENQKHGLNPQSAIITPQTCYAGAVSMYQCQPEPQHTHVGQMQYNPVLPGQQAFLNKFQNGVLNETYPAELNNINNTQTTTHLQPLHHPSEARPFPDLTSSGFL
Peroxisome proliferator-activated receptor gamma (Homo sapiens), sequence (P37231 whole entry, looked up): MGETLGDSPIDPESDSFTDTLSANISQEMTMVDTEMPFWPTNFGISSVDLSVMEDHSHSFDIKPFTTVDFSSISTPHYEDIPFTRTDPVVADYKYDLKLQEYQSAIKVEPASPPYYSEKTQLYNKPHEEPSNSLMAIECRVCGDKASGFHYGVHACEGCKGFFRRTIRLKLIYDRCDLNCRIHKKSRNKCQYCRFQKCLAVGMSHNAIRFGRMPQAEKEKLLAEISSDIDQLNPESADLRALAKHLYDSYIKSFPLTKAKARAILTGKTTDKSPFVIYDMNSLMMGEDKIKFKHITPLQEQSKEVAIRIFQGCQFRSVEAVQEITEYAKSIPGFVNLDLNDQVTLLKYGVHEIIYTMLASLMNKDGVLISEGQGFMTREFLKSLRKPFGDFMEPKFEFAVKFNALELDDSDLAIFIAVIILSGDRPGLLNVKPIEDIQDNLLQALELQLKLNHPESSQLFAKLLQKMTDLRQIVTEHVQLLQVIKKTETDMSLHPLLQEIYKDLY

O=S1(=O)CCCC1
not listed: [10]
inactive: all other assays above

Nc1ccc(S(=O)(=O)Nc2ccccn2)cc1
not listed: [5] | [9]
inactive: all other assays above

Cc1nc(C)nc(N2C[C@@H](C)N(c3ccnc([C@@H](C)O)n3)[C@@H](C)C2)n1
not listed: [7]
inactive: all other assays above

C1=CCC(c2ccccc2)CC1 (stereo unspecified)
not listed: [7]
inactive: all other assays above

O=CN1CCOCC1
inactive: all assays above

Nc1cc(S(=O)(=O)O)ccc1S(=O)(=O)O
not listed: [7]
inactive: all other assays above

C=C[C@@H](C)CCC=C(C)C
inactive: all assays above

COc1cc2c3cc1Oc1cc(ccc1O)C[C@@H]1c4c(cc(OC)c(O)c4Oc4ccc(cc4)C[C@@H]3N(C)CC2)CC[N+]1(C)C
not listed: [5]
inactive: all other assays above

BrC/C=C/CBr
not listed: [7]
inactive: all other assays above

CN(C1CCCCC1)S(=O)(=O)c1ccccc1N
not listed: [7]
inactive: all other assays above

CC(C)(c1ccc(Oc2ccc3c(c2)C(=O)OC3=O)cc1)c1ccc(Oc2ccc3c(c2)C(=O)OC3=O)cc1
not listed: [5]
inactive: all other assays above

O=C(Oc1ccccc1C(=O)O)c1ccccc1O
inactive: all assays above

CC(C)COC(=O)CCCCC(=O)OCC(C)C
inactive: all assays above

CC(C)COC(=O)CC(C(=O)OCC(C)C)S(=O)(=O)O (stereo unspecified)
not listed: [7] | [8]
inactive: all other assays above

COCCOCCOCCOC
not listed: [10]
inactive: all other assays above

CCOC(=O)CC(CC(=O)OCC)(OC(C)=O)C(=O)OCC
not listed: [6]
inactive: all other assays above

CCCCCCCCCCCCC
not listed: [7] | [10]
inactive: all other assays above

CCCCCC(=O)OCC
not listed: [7]
inactive: all other assays above

CCN(CCC#N)c1ccccc1
not listed: [7]
inactive: all other assays above

O=C(O)CCNC(=O)c1ccccc1
not listed: [10]
inactive: all other assays above

CCC(C)N (stereo unspecified)
inactive: all assays above

NCCc1ccn[nH]1
not listed: [7]
inactive: all other assays above

CC(C)CCCCCCOC(=O)C1CCCCC1C(=O)OCCCCCCC(C)C (stereo unspecified)
not listed: [5] | [9]
inactive: all other assays above

CCC1COC(=O)O1 (stereo unspecified)
not listed: [4]
inactive: all other assays above

CCCC(C)CC (stereo unspecified)
not listed: [4]
inactive: all other assays above

CCC(C)(C)C1CCC(=O)CC1
not listed: [5]
inactive: all other assays above

NC(=O)NNC(N)=O
inactive: [1] | [2] | [3] | [4] | [8] | [9]
